40 compounds from PubChem BioAssay (EPA / NIEHS) can be followed below.

Calls of active or inactive are those of the source. The calls were made as follows: active = hit-call score of the fitted dose curve at least 0.9, where 1 is the maximum; inactive = score below 0.9.

The target of the test is Nuclear respiratory factor 1 (Homo sapiens) (UniProt Q16656). Put plainly: ATG_NRF1_CIS: Attagene CIS-FACTORIAL HepG2 Assay for human Nuclear Respiratory Factor 1 (NRF1) Orphan Gene (AID 2282987). Particulars: HepG2 NRF1 cis-element reporter, Attagene multiplex; actives raise or lower the signal. The method, then: ATG_CIS is a cell-based, multiplexed-readout assay that uses HepG2, a human liver cell line, with measurements taken at 24 hours after chemical dosing in a 24-well plate.ATG_NRF1_CIS is one of 52 assay component(s) measured or calculated from the ATG_CIS assay. It is designed to make measurements of mRNA induction, a form of inducible reporter, as detected with fluorescence intensity signals by Reverse transcription polymerase chain reaction (RT-PCR) and Capillary electrophoresis technology.Data from the assay component ATG_NRF1_CIS was analyzed into 1 assay endpoint. This assay endpoint, ATG_NRF1_CIS, was analyzed with bidirectional fitting relative to DMSO as the negative control and baseline of activity. Using a type of inducible reporter, measures of mRNA for gain or loss-of-signal activity can be used to understand the reporter gene at the transcription factor-level as they relate to the gene NRF1. Furthermore, this assay endpoint can be referred to as a primary readout, because this assay has produced multiple assay endpoints where this one serves a reporter gene function. To generalize the intended target to other relatable targets, this assay endpoint is annotated to the dna binding intended target family, where the subfamily is nuclear respiratory factors.
Chain of Nuclear respiratory factor 1 (Homo sapiens) (Q16656 whole entry, looked up): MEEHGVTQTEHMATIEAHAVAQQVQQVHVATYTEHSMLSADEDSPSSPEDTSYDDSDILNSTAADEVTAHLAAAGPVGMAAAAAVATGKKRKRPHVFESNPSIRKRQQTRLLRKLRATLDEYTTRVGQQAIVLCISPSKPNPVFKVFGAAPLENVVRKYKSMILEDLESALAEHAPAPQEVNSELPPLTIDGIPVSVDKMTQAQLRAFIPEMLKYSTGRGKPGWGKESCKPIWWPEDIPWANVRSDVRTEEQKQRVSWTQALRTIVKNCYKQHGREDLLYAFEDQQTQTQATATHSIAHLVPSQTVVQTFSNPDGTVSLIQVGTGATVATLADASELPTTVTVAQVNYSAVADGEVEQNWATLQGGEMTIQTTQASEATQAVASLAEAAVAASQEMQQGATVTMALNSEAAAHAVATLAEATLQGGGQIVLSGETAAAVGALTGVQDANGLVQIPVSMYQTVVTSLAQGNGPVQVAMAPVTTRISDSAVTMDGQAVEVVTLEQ
Human liver HepG2 cells are transiently transfected with multiple reporter transcription units (MRTUs) in 6-well plates using FuGene 6 reagent (Roche; 3 ml FuGene/1 mg DNA). The MRTU constructs are regulated by a cis-regulating element (promoter). […] A major difference between the CIS and TRANS system is that in CIS activities of endogenous TFs are measured, whereas the TRANS assay evaluates changes in activities of exogenous, chimeric NR-Gal4 proteins. […] At the end of 24 hour incubation, total RNA was isolated using TriZol reagent (Invitrogen). The isolated RNA is then reverse-transcribed using oligo(dT) primer and Mo-MLV reverse transcriptase (Invitrogen) with DNAse I (Ambion) treatment for 30 min. The one-tenth of the produced cDNA was amplified by PCR using Taq DNA polymerase (Invitrogen) and two reporter sequence-specific primers. The PCR products were fluorescently labeled by primer extension with 6-arboxyfluorescein (6-FAM) 5'-labeled reporter sequence-specific primer (2 min at 95 C, 20 s at 68 C and 10 min at 72 C) and these products were digested with 5U of HpaI (New England Biolabs) for 2h at 37 C. The fragments were purified using Qiaquick PCR columns (Qiagen), analyzed on an ABI 3130xL genetic analyzer (Applied Biosystems) with peak positions identified by using a set of X-rhodamine (ROX)-labeled MapMarker1000 molecular weight standards (BioVentures). The raw capillary electrophoresis data was processed using Attagraph software (Attagene).
`C=C(C)C(=O)O[C@H]1C[C@@H]2CC[C@@]1(C)C2(C)C`: the compound was classed as inactive. Regarding `CCCC/C=C\CCCCCCCCCC=O`, the compound was classed as inactive.

On to `CCC(=O)OCc1ccccc1`, for which the outcome was inactive. As for `O=C=NC1CCC(CC2CCC(N=C=O)CC2)CC1` (stereo not given), the compound was called inactive. As to `O=C(O)CCSCCC(=O)O`, the compound was called inactive. For `CC(C)OP(=O)(CP(=O)(OC(C)C)OC(C)C)OC(C)C`, the call was inactive. Take `CCc1c(C)cc(N)c(CC)c1N`: the call was inactive.

For `CC(O)C(C)O` (stereo not given), the result was inactive. On the same count and under the same terms, with `CCCCCCOC(=O)CC` the entry was “inactive”.

As to `C[C@]12CC[C@H]3[C@@H](CCC4=CC(=O)CC[C@@]43C)[C@@H]1CC[C@@H]2C(=O)CO`, the compound was called inactive.

Regarding `O=C(O)Cc1cccc2ccccc12`, the compound was classed as inactive. On the same count and under the same terms, to `CC(C)(C)NC(N)=O` belongs “inactive”; to `Cc1ccc2sc3cccc(C)c3c2c1`, “inactive”. Turning to `C#C[C@]1(O)CC[C@H]2[C@@H]3CCC4=Cc5oncc5C[C@]4(C)[C@H]3CC[C@@]21C`, the compound was called inactive. Regarding `CC(=O)Nc1ccc(CC(=O)O)cc1`, the result was inactive. Take `C[C@H]1C[C@@H]2[C@H]([C@@H](O)C[C@@]3(C)[C@H]2CC[C@]3(O)C(=O)CO)[C@@]2(C)C=CC(=O)C=C12`: the outcome was inactive. A word on the AC50: it is the midpoint of the concentration-response curve, whichever way the signal moves. For `O=Cc1ccc(Cl)c([N+](=O)[O-])c1`, the AC50 was 170 µM (active). `N#Cc1ccc(CC(=NNC(=O)Nc2ccc(OC(F)(F)F)cc2)c2cccc(C(F)(F)F)c2)cc1`: the call was inactive.

Consider `CC(=O)c1c(C)cc(C(C)(C)C)cc1C`, for which the outcome was inactive. Take `CC(=O)O[C@]1(C(C)=O)CC[C@H]2[C@@H]3C[C@H](C)C4=CC(=O)CC[C@]4(C)[C@H]3CC[C@@]21C`: the compound was classed as inactive. With `CCCCCCCCC=O`, the result was inactive.

For the compound `CCCC1CCC(=O)O1` (stereo not given), the call was inactive. Consider `Clc1cccc(Cl)n1`, for which the compound was classed as inactive. On the same count and under the same terms, with `CC1=CCC2C(C1)C2(C)C` (stereo not given) the entry was “inactive”. As for `O=C(O)c1ccc([N+](=O)[O-])cc1`, the outcome was inactive. Consider `CCCC(=O)C(C)=O`, for which the compound was called inactive. Turning to `CCCCCNCCCCC`, the call was inactive. As to `O=C1c2ccccc2C(=O)N1SC1CCCCC1`, the compound was classed as inactive. On to `CC(=O)OCCC(C)CC(C)(C)C` (stereo not given), for which the outcome was inactive. As for `Fc1c(F)c(F)c(Br)c(F)c1F`, the outcome was inactive. As for `CC(C)(N)CO`, the compound was classed as inactive.

As to `CC(C)=CCC[C@H](C)CC=O`, the outcome was inactive.

In the case of `O=C1CCCCCCCCCCCCCCO1`, the compound was called inactive.

As for `CNCCO`, the call was inactive. Turning to `C=CC[N+](C)(C)CC=C`, the compound was called inactive.

In the case of `O=c1[nH]c(=O)n([C@H]2CCCO2)cc1F`, the compound was called inactive.

`C=C(C)C(=O)OCc1ccccc1`: the compound was called inactive. Regarding `Nc1cc([N+](=O)[O-])ccc1O`, the outcome was inactive.

On to `CC1(C)C(=O)N(Br)C(=O)N1Cl`, for which the result was inactive. Take `CCCCCCCCCCCCCCCC(=O)OC[C@H](O)[C@H]1OC(=O)C(O)=C1O`: the result was inactive.
